# In ChEMBL document CHEMBL3988442, “University of Dundee, Small-Polar-MMV Screening Library” (2021):
# Among all 53,000 compounds or so, about 900 (1.7%) showed an effect of 50% or more. This excerpt belongs to a sample that is enriched for strong results.
# Tested on: Mycobacterium tuberculosis
# Assay: Cornell - Phenotypic assay to identify agents that inhibit growth of Mycobacterium tuberculosis
# Assay type: functional
# Parameters: scale not given: direction of the effect not stated beside the values
# Settings: 10 mM as filed; unlikely as a test dose
row,SMILES,Percent Effect
1,O=C1CC(c2ccccc2)c2c(c(C(=O)O)cn2-c2ccccc2)N1 (stereo not drawn),15.99%
2,Cn1ncc2c1CCCN(C(=O)C1CCCC1)C2,10.97%
3,Cc1nn(CCNc2ncnc3c2NC(=O)CN3)c(C)c1Cl,45.57%
4,CCS(=O)(=O)N1CCc2ccc(NC(=O)Nc3cccc(C#N)c3)cc21,83.89%
5,CCc1nc(C2CCCN2C(=O)c2csc(COC)n2)no1 (stereo not drawn),-20.84%
6,CCCN(C(=O)c1cnccn1)c1nc2c(s1)CCc1c-2cnn1C,25.49%
7,Cc1cc(CN2CCN(S(=O)(=O)c3c(C)c(Cl)cc(C)c3Cl)CC2)on1,15.46%
8,CC(=O)N1CCC[C@@H](NCc2cccc(F)c2)[C@@H]1c1ccc(C)s1.Cl,-22.92%
9,CN(Cc1cc2cc(F)ccc2[nH]1)c1cc(C2CCCNC2)ncn1 (stereo not drawn),13.11%
10,O=C(NCCc1ccccc1)NCCN1CCC(c2cccs2)CC1,45.08%
11,COc1nccnc1-c1cccc(-c2ccn(CC3COCCO3)n2)c1 (stereo not drawn),14.38%
12,CN1CC(=O)N(c2ccsc2)CC12CCN(S(=O)(=O)C1CC1)C2.O=C(O)C(F)(F)F (stereo not drawn),6.764%
13,Cc1nc(-c2cccc(N3CCC(NC4CCOCC4)CC3)c2)cs1,35.61%
14,CCC(CN1CCCC1)n1cncc1-c1cnn(-c2ccc(F)cc2)c1.Cl (stereo not drawn),20.09%
15,CCC(CO)NC(=O)Nc1ccc(OCC(F)(F)F)c(C)c1 (stereo not drawn),-5.78%
16,COc1ccc([C@@H]2CN(Cc3ccncc3)C[C@H]2c2cc[nH]n2)cc1.O=C(O)CC(O)(CC(=O)O)C(=O)O,34.94%
17,O=C(O)C(F)(F)F.c1ccc(N2CCCC3(COCCN(c4nccs4)C3)C2)nc1 (stereo not drawn),51.66%
18,O=C(Nc1c(F)cccc1F)N1CC(c2nc(C3CC3)no2)C1,10.47%
19,Cc1noc(C)c1CNCc1nn(-c2ccccc2)c2c1CCC2,-25.17%
20,O=C(O)C(F)(F)F.c1cnc(N2CCC3(COCc4cnc(-c5cccnc5)nc43)C2)nc1 (stereo not drawn),-17.47%
21,CC(C)(C)n1nnnc1CN(Cc1ccccc1)Cc1ccccc1Cl,7.141%
22,CC(C)NC(=O)C1(Cc2ccccc2-c2ccccc2)CCCNC1 (stereo not drawn),-4.67%
23,COc1cccc(NC(=O)Nc2ccc3c(c2)CC(=O)N3)c1,-2.338%

row,SMILES,Percent Effect
1,CCCn1cc(NC(=O)Nc2ccc(F)c(C(=O)NC)c2)cn1,69.43%
2,COc1ccc2cc(NC(=O)CCNc3ncccn3)cnc2c1,-7.502%
3,Cl.O=C(NCCn1nc(C2CCNC2)c2cccnc21)c1ccccc1 (stereo not drawn),-53.35%
4,C[C@@H](O)CNC(=O)c1nc(Cc2c(Cl)cccc2Cl)no1,33.25%
5,Cn1ccc(-c2cc(C(=O)N3CCC(O)CC3)c3ccccn23)n1,-33.58%
6,O=C(CCSc1ccc2c(c1)OCCO2)NCC1CCS(=O)(=O)C1 (stereo not drawn),-7.695%
7,O=C(c1ccnnc1)N1CC[C@@H](O)[C@@H]1Cc1ccccc1,-23.76%
8,CN(C)C(=O)[C@@H]1CCO[C@@H]2CCN(Cc3ccccc3)C[C@@H]21.O=C(O)C(F)(F)F,104.8%
9,CCC(C)(C)n1nnnc1C(c1cccs1)N1CCc2ccccc21 (stereo not drawn),26.96%
10,Cc1cnn(C2CCCN(C(=O)c3ccnc(-n4cncn4)c3)C2)c1 (stereo not drawn),-11.26%
11,CCCn1nnnc1COc1ccc(C(=O)OC)cc1,2.105%
12,COc1cc(Oc2ccc(C(N)=O)cn2)ccc1CN1CCCC1,6.938%
13,O=C(c1ccncc1)N1CCCC1c1nc(O)cc(-c2ccccn2)n1 (stereo not drawn),-36.16%
14,Cc1nn(C)c2nc(-c3ccccn3)nc(NCCC3CCCN3C)c12 (stereo not drawn),-44.58%
15,CCc1cc(N(C)Cc2ccncn2)n2nccc2n1,-22.97%
16,Cc1nn(C)c(N2CCCN(C)CC2)c1CNC(=O)CC1CCCC1,23.58%
17,CN1CCN(c2cc(N3CCCC3CO)ncn2)Cc2ccccc21 (stereo not drawn),-16.34%
18,O=C(NCC(F)(F)F)c1coc(COc2cccc(F)c2)n1,71.66%
19,Cn1cc(-c2c(C#N)c(N)nc3c2CCc2[nH]ccc2-3)cc1C#N,1.934%
20,Cn1ccc(C2CCCCCN2C(=O)c2cccnc2)n1 (stereo not drawn),-55.79%
21,CC(C)n1ccc(-c2cc(C(=O)N3CCN(C)CC3)c3ccccn23)n1.O=C(O)C(F)(F)F,-46.58%
22,Cc1noc(C)c1C(=O)N[C@@H]1CC[C@@H](Oc2ccccc2)[C@@H]1O,21.33%
23,Cc1cc(C(=O)N(CC(F)(F)F)C2CCOCC2)c(C)o1,51.1%

row,SMILES,Percent Effect
1,CCOC(=O)c1c(NC(=O)C2CCN(C(C)=O)CC2)sc(C)c1CC,0.6351%
2,CCS(=O)(=O)N1CCC2(CC1)CN(CC1CCOC1)c1ccccc12.O=C(O)C(F)(F)F (stereo not drawn),-6.416%
3,Cc1csc2c(C3CCN(CCCOc4ccccc4)CC3)nc(C)n12,35.94%
4,Cc1nc(C)c(C(=O)N2CCc3cc(F)ccc3C2C)o1 (stereo not drawn),-6.74%
5,Nc1ncc2c(n1)CN(C1CCCC1)C2=O,100.2%
6,COc1ccc(C(=O)N2CCCC(C)C2)cc1F (stereo not drawn),-4.81%
7,N#Cc1cccc(NC2CC(=O)N(Cc3ccccc3Cl)C2)n1 (stereo not drawn),-13.97%
8,CC(C)OCCC(=O)NCCc1csc(N2CCCC2)n1,-16.85%
9,Cc1ccccc1CN1CCC(NCC2CNc3ccnn3C2)CC1 (stereo not drawn),54.71%
10,Cc1nn(C)c(=O)c2nn(-c3ccc(F)cc3)c(C)c12,2.323%
11,CCS(=O)(=O)N1CCc2ccc(NC(=O)Nc3cccc(C)c3)cc21,35.62%
12,NC(=O)C(NC(=O)c1ccc(NC2CC2)nc1)c1ccccc1 (stereo not drawn),-20.48%
13,CCN1CCN(c2nsc(-c3cccnc3)c2C#N)CC1,8.063%
14,CCc1onc(C)c1C(=O)N1CCC(c2cc3ncccc3cn2)CC1,-10.62%
15,Cc1cccnc1NC(=O)CC1(Cn2cnnn2)CCCCC1,1.711%
16,Cc1c(C(=O)N(C)CC(F)(F)F)nnn1-c1ccc(F)cc1,26.05%
17,CNC(=O)[C@@H]1CN(C(=O)C2CCC2)C[C@H]1c1ccnc(N2CCCC2)n1.Cl,54.39%
18,Cc1nc(CN2CCCC23CCN(c2nc4ccccc4s2)CC3)co1,53.88%
19,Cc1nc(CN2CCC(N(C)Cc3nnc(C4CC4)n3C)C2)cs1 (stereo not drawn),55.81%
20,O=C(NCCc1coc(-c2ccc(F)cc2)n1)NC1CC1,9.97%
21,COc1ccc(NC(=O)CCc2c(C)nc3cc(O)nn3c2C)cn1,65.23%
22,O=C(c1ccc(COc2ccc(Cl)cc2)o1)N1N=CCC1(O)C(F)(F)F (stereo not drawn),61.62%
